Source: PubChem BioAssay
The list is not random: actives were taken first. Their share in the collection is about 6.5%.
HCMV inh – qHTS Assay for inhibitors of the human cytomegalovirus (HCMV); HFF cells, HCMV-luciferase reporter, 72 h; active compounds read low; activity change, negative = inhibition, % at 57.5 µM; 410,000 tested, 4.5% active; AID 1259415, 2018; in the data active = activity change below about -60%; inconclusive = no clear call, values can overlap the other calls; inactive = above about -39%
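Screen run at 2 compound doses on HFFs infected with reporter HCMV, MOI 1 PFU/cell. Luciferase activity from cell lysates at 72 h post infection gave inhibition relative to buffer-only and Salinomycin wells.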
Marburg entry inh – qHTS for inhibitors of binding or entry into cells for Marburg Virus. Marburg virus pseudotyped entry inhibition, cell reporter. Potency, µM (top dose mostly 37.8 µM), without a hit: at the highest dose activity change, negative = inhibition, actives largely listed as inhibitors. 300,000 tested, 1.8% active. AID 540276, 2011; calls by dose curve; tested in HEK293 cells; also: potency is read from the fitted curve at half-maximal effect
Lassa entry inh – qHTS for Inhibitors of binding or entry into cells for Lassa Virus; Lassa virus pseudotype entry inhibition, cell reporter; Potency, µM (highest dose often 37.9 µM), inactives show at the top dose activity change, negative = inhibition, actives largely listed as inhibitors; 300,000 tested, 1.2% active; calls by dose curve; tested in HEK293 cells; also: potency is read from the fitted curve at half-maximal effect; nearly all actives have a fitted effect of over 50% in size
Vaccinia mCherry – qHTS for Stage-Specific Inhibitors of Vaccinia Orthopoxvirus: mCherry Reporter Primary qHTS. Potency, µM (series often up to 36.5 µM), inactives show top-dose activity change, negative = inhibition, hits mostly inhibitors. 310,000 tested, 0.63% active. Vaccinia virus mCherry reporter infection, fluorescence; calls by dose curve; tested in A549 cells; also: potency is read from the fitted curve at half-maximal effect; nearly all actives have a fitted effect of over 35% in size
FMDV inh – High Throughput Screening for Foot and Mouth Disease Virus Antivirals; Potency, µM (titrated, usually from 57.9 µM), inactives show at the top dose activity change, negative = inhibition, actives largely listed as inhibitors; 410,000 tested, 1.2% active; AID 1159524, 2015; FMDV antiviral cell-based qHTS; calls by dose curve; tested in HEK293T cells; also: read-out not given here; potency is read from the fitted curve at half-maximal effect; nearly all actives have a fitted effect of over 45% in size
Vaccinia Venus – qHTS for Stage-Specific Inhibitors of Vaccinia Orthopoxvirus: Venus Reporter Primary qHTS | Vaccinia virus Venus reporter expression, fluorescence | Potency, µM (highest dose often 36.5 µM), inactives show at the top dose activity change, negative = inhibition, usual class: inhibitors | 330,000 tested, 0.46% active | AID 720580, 2013; calls by dose curve; tested in A549 cells; also: potency is read from the fitted curve at half-maximal effect; nearly all actives have a fitted effect of over 30% in size
An asterisk follows results filed as active; i = inactive; u = inconclusive; x = not tested or not shown; [ ] = another dose, or the depositor's remark. % is scaled to controls: 0 for no effect and ±100 for the full control effect.

SMILES	HCMV inh	Marburg entry inh	Lassa entry inh	Vaccinia mCherry	FMDV inh	Vaccinia Venus
COc1ccc(/C=C/C(=O)C(C(N)=O)=C2SCCS2)cc1	-101*	-28%	-8%	u	15%	-14%
COc1ccc(NC(=O)N2CCCc3ccccc32)c(OC)c1	-17	14%[46.1 µM]	u	u	-1%	-14%
CC(=O)c1c(C)[nH]c(C(=O)OCC(=O)Nc2cc(S(=O)(=O)N3CCCC3)ccc2Cl)c1C	u	u	u	-6%	u	-11%
N#Cc1cnn(-c2nc(SCc3ccccc3)nc3sc4c(c23)CCCC4)c1N	-101*	-29%	-25%	x	-21%	x
Cc1cc(C)c(O)c(-c2cc(C(=O)Nc3ccc(S(=O)(=O)N4CCOCC4)cc3)[nH]n2)c1	-76*	u	u	10µM*	u	13µM*
COC1=C[C@H](C(=O)NCc2ccccc2)[C@H](C)[C@@H](c2ccccc2)CC1=O	x	-1%[14.2 µM]	x	x	x	x
COc1ccc(OC2CCN(S(=O)(=O)c3ccc(C(C)=O)cc3)CC2)cc1	-63*	x	x	x	-21%	x
CCCCOC(=O)Cn1c(-c2ccccc2)nc2ccccc2c1=O	-76*	-7%	9%	i	-24%	-11%
CC(C)CC(=O)N1CCN(S(=O)(=O)c2ccc3ccccc3c2)CC1	-88*	-20%	-26%	x	u	x
C=C1SC(Nc2c(C)cc(C)cc2C)=NC12CCCCC2	-89*	3.5µM*	u	-18%	u	-24%
CCOC(=O)c1cc(-c2ccccc2)n(CCC(=O)Nc2ccc(OC)c(Cl)c2)c1C	0	x	u	-20%	-9%	-13%
COc1cc(/C=C/C(=O)c2ccccc2O)cc(OC)c1OC	16	x	x	3%	32µM*	-11%
COc1ccccc1NC(=O)c1ccc(S(=O)(=O)N2CCCC(C)C2)cc1 (stereo not given)	-64*	3%[46.1 µM]	-10%	-23%	-24%	-8%
CCn1cc(C2=NCCO2)c2ccccc21	-8	-6%	x	10µM*	-12%	u
Nc1ccc2c3c(ccc([N+](=O)[O-])c13)CC2	-69*	x	x	-20%	-26%	-12%
CN(C)c1ncc2nc(-c3ccc(Cl)cc3)c(=O)n(Cc3cccs3)c2n1	x	x	x	x	-15%	x
CO/N=C(\C(=O)N[C@@H]1C(=O)N2C(C(=O)OCOC(=O)C(C)(C)C)=C(/C=C\c3scnc3C)CS[C@H]12)c1csc(N)n1	x	x	x	i	1%	-5%
Oc1ccc(Nc2nccc3[nH]c(-c4cccc(F)c4)cc23)cc1	-9	x	x	x	x	x
Cc1ccc2nc(/C=C/c3ccc(N(C)C)cc3)ccc2c1	x	x	x	-1%	x	11%
Cc1nn(-c2ccccc2)c(N)c1Sc1cccc([N+](=O)[O-])c1	-76*	-21%	0%	x	u	x
COc1ccc(OC)c(NC(=O)c2ccc3c(=O)n(CCc4ccccc4)c(=S)[nH]c3c2)c1	u	u	u	-10%	0.79µM*	-9%
Clc1ccccc1CN1CCc2nc(N3CCN(c4ncccn4)CC3)ncc2C1	-29	x	-2%[46.1 µM]	-13%	32µM*	-26%
O=C(Nc1ccc(S(=O)(=O)N2CCN(Cc3ccccc3)CC2)cc1)c1cnccn1	-86*	u	u	x	u	x
CC(C)(C)S(=O)(=O)/C(C#N)=N/Nc1ccc(Cl)cc1	-82*	-16%[46.1 µM]	u	-14%	u	u
Cc1sc2ncnc(NCC3CCCO3)c2c1C (stereo not given)	-29	-30%	-20%	i[1.46 µM]	28µM*	-22%
SMILES	HCMV inh	Marburg entry inh	Lassa entry inh	Vaccinia mCherry	FMDV inh	Vaccinia Venus
CCC(=O)N1c2ccccc2CC1C(=O)NCc1cccc(OC)c1OC (stereo not given)	13	x	-6%[46.1 µM]	-8%	-4%	7%
O=C1N=C(N2CCN(c3ccccc3)CC2)S/C1=C\c1cn[nH]c1-c1ccccc1	-12	u	2%	-17%	-26%	-3%
COCCn1c(C)c(C)c2c(NCCc3ccccc3)ncnc21	-99*	x	x	x	u	x
CCOC(=O)C1=C2C=C(OC)C=CC2OC1CN(CC)CC (stereo not given)	x	-17%[46.1 µM]	x	x	x	x
COc1cccc(-c2csc(N3CCN(C(=S)Nc4ccccc4)CC3)n2)c1	-8	21%	-10%	-20%	x	-15%
OCC1(Cc2ccccc2C(F)(F)F)CCN(Cc2ccccc2)CC1	-5	u	-26%[46.1 µM]	-4%	-3%	-16%
Cc1ccc(-n2nc3c(=O)n(C(C)C(=O)NCc4ccccc4Cl)nc(C)c3c2C)cc1 (stereo not given)	-92*	x	x	x	u	x
O=C(Nc1ccc(F)cc1)Nc1ccc2c(c1)CCC2	72	4%[46.1 µM]	9%[46.1 µM]	-15%	24%	-11%
Cc1ccc2nc(-c3cccc(SC4CCCCC4)c3)c(NCc3ccccc3)n2c1	-22	x	x	-34%	25µM*	u
CC(C)NC(=O)NC(=O)COC(=O)c1ccccc1Oc1ccccc1	70	11µM*	u	i	-11%	0%
ON/C=N/C(=S)Nc1ncc(C(F)(F)F)cc1Cl	-32	u	1%[46.1 µM]	i	-2%	-3%
CCOc1ccccc1NC(=O)c1oc2ccccc2c1NC(=O)C1CCCO1 (stereo not given)	-7	u	u	-10%	u	0%
CCOC(=O)N1CCC(N2Cc3cccc(C(=O)Nc4ccc(F)cc4)c3C2=O)CC1	-102*	-2%	-2%	x	-15%	x
CCn1nc(CC(=O)O)c2ccccc2c1=O	6	0%[46.1 µM]	-9%	-3%	2%	-3%
CC1(C)CN(CCc2ccccc2)C(=O)[C@@H]1CC(=O)Nc1ccccc1	x	x	-4%[46.1 µM]	x	x	x
Cc1ccc(S(=O)(=O)N2CCN(c3nc(-c4cccs4)nc4nc[nH]c34)CC2)cc1	x	x	x	i	x	-10%
CC(=O)c1ccc(Sc2nnnn2-c2ccccc2)c([N+](=O)[O-])c1	-67*	u	-11%	-5%	32µM*	-3%
Cc1ccc(/C=N/Nc2cc(C)nc(NCc3ccccc3)n2)cc1	-12	u	u	u	-23%	-7%
CCN1CCCC1CNC(=O)c1cnn(-c2nccc(-c3cc4ccccc4o3)n2)c1C (stereo not given)	x	x	x	-6%	4%	-10%
CCOC(=O)c1ccc(N2C(=O)c3n[nH]c(-c4ccco4)c3C2c2ccc(OC)cc2OC)cc1 (stereo not given)	-105*	u	u	-13%	u	-18%
